Measured values published in PubChem BioAssay (NCATS).
Inconclusive results are not listed. Active and inactive are the calls of the source. Calls come from the whole dose curve; as a rule, active = well fitted inhibition curve with a large enough effect; inconclusive = small, poorly fitted or top-dose-only effect, or effect the other way; inactive = flat fitted curve, though single readings scatter.

molecular target: Ubiquitin carboxyl-terminal hydrolase 2 (Homo sapiens) (UniProt O75604); assay: qHTS Validation Assay for Inhibitors of Ubiquitin-specific Protease USP2a Using CHOP2 as the Reporter (AID 463106); settings: USP2a cleavage of CHOP2 reporter, enzymatic; series mostly up to 38.3 µM; activity, negative = inhibition: at the top concentration
Sequence (O75604 whole entry, looked up): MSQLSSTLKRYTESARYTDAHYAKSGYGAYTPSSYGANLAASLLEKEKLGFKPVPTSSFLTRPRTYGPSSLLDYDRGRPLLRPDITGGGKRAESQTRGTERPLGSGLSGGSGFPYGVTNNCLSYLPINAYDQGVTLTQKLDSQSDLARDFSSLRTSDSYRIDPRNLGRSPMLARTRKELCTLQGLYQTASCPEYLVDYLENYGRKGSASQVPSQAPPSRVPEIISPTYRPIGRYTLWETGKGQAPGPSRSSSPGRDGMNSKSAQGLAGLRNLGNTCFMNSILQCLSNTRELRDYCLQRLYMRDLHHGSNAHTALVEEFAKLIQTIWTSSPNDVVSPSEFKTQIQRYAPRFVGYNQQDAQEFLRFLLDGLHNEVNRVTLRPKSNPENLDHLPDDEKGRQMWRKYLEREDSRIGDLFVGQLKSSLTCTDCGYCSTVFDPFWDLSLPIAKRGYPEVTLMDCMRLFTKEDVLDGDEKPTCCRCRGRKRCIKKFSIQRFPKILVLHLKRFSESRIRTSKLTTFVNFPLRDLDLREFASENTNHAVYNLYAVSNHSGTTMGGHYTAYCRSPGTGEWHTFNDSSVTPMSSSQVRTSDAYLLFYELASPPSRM
Description: NIH Molecular Libraries Screening Centers Network [MLSCN]
NIH Chemical Genomics Center [NCGC]
PI Name: Nicholson, Ben. Progenra Inc, Malvern, PA
Homeostasis of cellular proteins is maintained through a combination of synthesis and degradation. The pathway that accounts for the majority of protein degradation is the ubiquitin-proteasomal pathway. Ubiquitin (Ub) is highly conserved in all cells and the generation of a multi-Ub chain typically targets proteins for degradation by the proteasome. However, ubiquitination is highly reversible and dynamic. Deubiquitination, the reverse process, is catalyzed through the action of enzymes referred to as isopeptidases or deubiquitinating enzymes (DUBs). This group of enzymes is collectively responsible for maintaining adequate pools of free ubiquitin and regulating the ubiquitination status of cellular proteins. The class of DUBs referred to as the ubiquitin-specific proteases (USP) family functions endoproteolytically to cleave Ub chains from a wide range of protein substrates. USP2a deubiquitinates fatty acid synthase (FASN) which has recently been identified as an emerging oncology target. To identify inhibitors of USP2a a cell-free assay was employed.
The reporter enzyme chosen is an enterokinase called CHOP2, which is activated when the Ub is cleaved by USP2. The free and now activated reporter can subsequently act on its reporter substrate. […] The assay was developed by Progenra, Inc. and has been licensed for sale by LifeSensors, Inc. as Ub-CHOP2-Reporter-Kit (#PR1101).
NCGC Assay Protocol Summary:
The assay buffer, prepared fresh at the day of the assay, contains 20mM Tris-HCl pH 8.0, 2mM CaCl2, 2mM beta-Mercaptoethanol, 0.05% CHAPS. 3ul of 20nM (10nM final) USP2 core, which is stored on ice, is dispensed into a medium-binding black solid Kalypsys 1,536 well plate using the Kalypsys dispenser. The assay plate is then pinned with 23nL compound with the Kalypsys pintool in columns 5-48. The controls are pinned as follows: column 1 two-fold dilutions of 2M NEM in duplicate; column 2 2M NEM (final concentration 38.2mM); column 3&4 DMSO. The assay plate is incubated at RT for 30min. Subsequently, 1.5uL of 100nM (25nM final) Ub-CHOP2 and 1.5uL of 100nM (25nM final) Reporter Substrate (both stored on ice and protected from light) were dispensed into the plate using the Kalypsys dispenser. Plates were read after 60min RT incubation on a ViewLux (Perkin Elmer) plate reader using the following wavelengths Ex 485nm /Em 531nm.
Data were normalized to the to AC100 inhibition (NEM). Concentration-response curves were fitted to the normalized data and the concentration-response curves were then classified based on curve quality (r2), response magnitude and degree of measured activity. The time zero reading was used to flag fluorescence artifacts.
Keywords: ubiquitination, deubiquitination, proteases, profluorescent, MLSMR, MLPCN, NIH Roadmap, qHTS, NCGC
Potency is the fitted concentration of half-maximal effect.

SMILES	activity, negative = inhibition	Potency
COc1cc(C(O)CN)ccc1O (stereo not given)	-1.41% (inactive)	–
CCCN(CCC)[C@@H]1CCc2ccc(O)cc2C1	0.916% (inactive)	–
CC(C)Oc1cccnc1N(C)C1CCN(Cc2ccccc2)CC1	-0.468% (inactive)	–
O=C1CCCN1CC#CCN1CCCC1	-1.13% (inactive)	–
O=C(O)[C@@H]1CCN1	-1.15% (inactive)	–
C#CCOC(=O)C1=CCCN(C)C1	0.434% (inactive)	–
CS(=N)(=O)CC[C@H](N)C(=O)O (stereo not given in full)	0.638% (inactive)	–
CNCCc1c[nH]c2ccc(O)cc12	3.41% (inactive)	–
CC[C@@H](C(N)=O)N1CCCC1=O	0.333% (inactive)	–
CCCN1CCC[C@H](c2cccc(O)c2)C1	0.557% (inactive)	–
COC(=O)[C@@H](N)CCCN=C(N)N[N+](=O)[O-]	-0.627% (inactive)	–
NC(N)=NOCCC(N)C(=O)O (stereo not given)	-1.62% (inactive)	–
Cc1nccc2c1[nH]c1ccccc12	3.23% (inactive)	–
S=C(NC1CCCCC1)N1CCC(c2cnc[nH]2)CC1	-0.686% (inactive)	–
NC(=NCCC[C@H](N)C(=O)O)N[N+](=O)[O-]	0.782% (inactive)	–
CC[C@@]1(O)C(=O)OCc2c1cc1n(c2=O)Cc2cc3ccccc3nc2-1	-0.833% (inactive)	–
c1ccc2sc(C3(N4CCCCC4)CCCCC3)cc2c1	-0.91% (inactive)	–
CC(C)NC(C)Cc1ccc(I)cc1 (stereo not given)	-0.673% (inactive)	–
Clc1ccc(C(c2ccc(Cl)cc2)n2cc[n+](CC(OCc3ccc(Cl)cc3Cl)c3ccc(Cl)cc3Cl)c2)cc1 (stereo not given)	–	13.1 µM (active)
C[N+]1(C)C2CCC1CC(OC(=O)C(CO)c1ccccc1)C2 (stereo not given)	–	inactive

SMILES	activity, negative = inhibition	Potency
C=CCN1CC[C@]23CCCCC2[C@H]1Cc1ccc(O)cc13 (stereo not given in full)	0.77% (inactive)	–
CC(=O)NCCc1c[nH]c2ccccc12	-0.14% (inactive)	–
CC1=NN=C(c2ccc(N)cc2)c2cc3c(cc2C1)OCO3	0.209% (inactive)	–
C[C@]12N[C@H](Cc3ccccc31)c1ccccc12	-0.4% (inactive)	–
NC(=O)CN1CC(O)CC1=O (stereo not given)	1.38% (inactive)	–
Oc1ccc2c3c1O[C@H]1c4[nH]c5c(c4C[C@@]4(O)[C@@H](C2)N(CC2CC2)CC[C@]314)C[C@@]1(O)[C@H]2Cc3ccc(O)c4c3[C@@]1(CCN2CC1CC1)[C@H]5O4	1.08% (inactive)	–
Clc1cnc(Oc2ccc(Oc3ncc(Cl)cc3Cl)cc2)c(Cl)c1	-0.34% (inactive)	–
C[C@@H](N)Cc1cnc[nH]1	-1.29% (inactive)	–
c1ccc(C2(c3ccccc3)CC2C2=NCCN2)cc1 (stereo not given)	0.0996% (inactive)	–
NCCc1c[nH]c2ccccc12	-0.679% (inactive)	–
O=C(O)CC[N+](=O)[O-]	4.02% (inactive)	–
O=C(Cc1ccc(Cl)c(Cl)c1)N1CCCCC1CN1CCCC1 (stereo not given)	-0.332% (inactive)	–
C[C@]12CCC3C(CC[C@H]4C[C@H](O)CC[C@]34C)C1CC[C@@H]2C(=O)CO (stereo not given in full)	0.527% (inactive)	–
NC1CC1c1ccccc1 (stereo not given)	-0.559% (inactive)	–
Cn1cnc(CCN)c1	1.91% (inactive)	–
CNCCc1ccc(O)c(O)c1	-1.07% (inactive)	–
C/C=C(/C)C(=O)O[C@H]1C(C)=C2[C@H]([C@@H]1OC(=O)CCCCCCC)[C@@](C)(OC(C)=O)C[C@H](OC(=O)CCC)[C@@]1(O)[C@H]2OC(=O)[C@@]1(C)O	-29.6% (inactive)	–
C[C@@H]1O[C@H](C[N+](C)(C)C)C[C@H]1O	-0.0573% (inactive)	–
CCCCc1ccc(C(=O)O)nc1	1.34% (inactive)	–
COc1ccc2c(c[n+](C)c3c4cc5c(cc4ccc23)OCO5)c1OC	-6.07% (inactive)	–
